The source of these data is PubChem BioAssay AID588590 (National Center for Advancing Translational Sciences (NCATS), 2011).

Several values for one entry are separate records, joined by “and”; a condition that tells them apart may be missing. Equal entries are not always repeated. Screen size: about 390,000 compounds; about 4,000 (1%) were called active. Roughly 7% stayed inconclusive and do not appear here. Calls come from the whole dose curve; as a rule, active = well fitted inhibition curve with a large enough effect; inconclusive = small, poorly fitted or top-dose-only effect, or another doubt; inactive = no such curve, though single readings can be large or run the other way. Shown is part of a subset that was picked to be rich in actives. Some structures have more than one record in an assay (separate samples or runs), and their calls can disagree.
Potency is the fitted concentration of half-maximal effect.

The target in this assay is DNA polymerase iota (Homo sapiens) (UniProt Q9UNA4). Put plainly: qHTS for Inhibitors of Polymerase Iota. As to conditions: Pol iota fluorescent replication assay, 10 min; series mostly up to 115 µM; activity, negative = inhibition: at the top concentration. The gist of the method: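 Fluorescent replication assay read twice, at 0 min and 10 min after adding 50 nM (final) substrate. Enzyme (10 nM) and compounds were first incubated 15 min at room temperature; enzyme-free buffer wells were negative controls.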
DNA polymerase iota (Homo sapiens), sequence (Q9UNA4 whole entry, looked up): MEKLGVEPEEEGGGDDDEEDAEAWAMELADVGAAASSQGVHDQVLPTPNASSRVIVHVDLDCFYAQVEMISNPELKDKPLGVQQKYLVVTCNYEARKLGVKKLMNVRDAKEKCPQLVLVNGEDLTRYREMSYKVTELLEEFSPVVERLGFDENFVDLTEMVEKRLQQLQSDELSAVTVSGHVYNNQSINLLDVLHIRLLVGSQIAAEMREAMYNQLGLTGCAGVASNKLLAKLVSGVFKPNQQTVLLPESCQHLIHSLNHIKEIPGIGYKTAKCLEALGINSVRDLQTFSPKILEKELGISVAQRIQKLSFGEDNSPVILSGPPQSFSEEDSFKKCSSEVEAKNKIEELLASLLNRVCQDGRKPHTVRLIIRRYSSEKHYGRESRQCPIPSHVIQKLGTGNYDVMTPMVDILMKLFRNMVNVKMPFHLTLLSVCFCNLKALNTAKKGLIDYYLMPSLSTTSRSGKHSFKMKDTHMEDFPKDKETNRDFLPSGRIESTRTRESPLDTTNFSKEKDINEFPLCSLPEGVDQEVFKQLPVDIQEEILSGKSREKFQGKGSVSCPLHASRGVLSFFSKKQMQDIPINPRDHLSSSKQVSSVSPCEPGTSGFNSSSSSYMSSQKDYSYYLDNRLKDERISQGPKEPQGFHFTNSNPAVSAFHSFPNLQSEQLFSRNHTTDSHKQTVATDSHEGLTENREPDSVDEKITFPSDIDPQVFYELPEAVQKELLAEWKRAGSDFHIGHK
(In general: In qHTS, concentration-response curves come from the screen itself.)
Turning to `COc1ccc(NC(=O)CCCc2nnc3n(CCC(C)C)c(=O)c4sccc4n23)c(OC)c1`, the “activity, negative = inhibition” value was 9.5% (inactive). The same measure, in the same setting: to `Cc1ccccc1-n1c(=O)c2ccccc2n(Cc2ccc(F)cc2)c1=O` belongs 28.7% (inactive). Take `CN(C)c1ccc(C=Nc2ccc(/C=C/c3ccnc4ccccc34)cc2)cc1`: the “activity, negative = inhibition” value is -10.6% (inactive). Same read-out and setting: the figure for `Cc1nn2c(=O)cc(COC(=O)CNC(=O)c3ccc(F)cc3)nc2s1` is -5.5% (inactive); for `CCc1ccc(CNC(=O)c2cc3c(=O)n(CC)c4ccccc4c3s2)cc1` it is -4.94% (inactive); for `CC(C)CC(NS(=O)(=O)c1ccc2c(c1)oc(=O)n2C)C(=O)NCc1ccccc1Cl` (configuration not stated) it is -6.47% (inactive). As for `O=C(O)C(c1ccccc1)N1C(=O)/C(=C\c2ccc(-c3cccc(Cl)c3)o2)SC1=S` (configuration not stated), the Potency was 31.6 µM (active). As for `O=C(NCC(=O)N1CCN(c2ccccc2O)CC1)c1ccc2ccccc2c1`, the Potency is 89.1 µM (active). For `COc1cc(/C=C2/SC(=S)N(Cc3ccccc3)C2=O)cc(OC)c1O`, the Potency is 44.7 µM (active). On to `Cc1cccc(NC(=O)CSc2nc(-c3ccco3)cc(C(F)(F)F)n2)c1C`, for which the “activity, negative = inhibition” value is 15.3% (inactive).

With `N#Cc1c(N2CCCCC2)nc(N)c2c(N)nc(SCC(=O)O)cc12`, the Potency was 7.08 µM (active). For `CCCCN(CC)CCCNC(=O)c1nn(C)c2c1CS(=O)(=O)c1ccccc1-2`, the Potency entry was “inactive”.

Take `CC(=O)Nc1ccc(S(=O)(=O)NC2(C(F)(F)F)C(=O)Nc3c2c(=O)[nH]c(=O)n3Cc2ccccc2)cc1` (configuration not stated): the “activity, negative = inhibition” value was 13% (inactive). On the same count and under the same terms, the figure for `Cc1ccc(-c2nn(-c3ccccc3)cc2/C=C/C(=O)Nc2cccc(S(N)(=O)=O)c2)cc1` is 6.92% (inactive); for `Cc1ccc(S(=O)(=O)N(CC(=O)NCc2ccco2)c2ccccc2C)cc1` it is 42.4% (inactive); for `Cc1ccc(Cn2cnc3c(cnn3C(C)(C)C)c2=O)c(F)c1` it is 9.41% (inactive).

Turning to `CCc1ccc(NC(=O)Cn2nnc(C(=O)NCc3ccc4c(c3)OCO4)c2N)cc1`, the “activity, negative = inhibition” value is -19.8% (inactive). Same read-out and setting: the figure for `Cc1cc(C)c2oc(C(=O)Nc3ccc(S(=O)(=O)N4CCCCCC4)cc3)cc(=O)c2c1` is 5.81% (inactive).

Consider `O=C1CCCN1C(=O)COc1ccc([N+](=O)[O-])cc1`, for which the “activity, negative = inhibition” value is -4.78% (inactive). With `Cc1ccc(-c2nc(Cn3c(=O)cc(-c4ccccc4)c4c(C)nn(C)c43)c(C)o2)cc1`, the “activity, negative = inhibition” value was -6.95% (inactive). Still for that read-out and setting: the figure for `CCOc1c(CNCc2ccc(C(=O)O)cc2)cccc1OC` is -4.83% (inactive); for `O=C1/C(=C/c2coc3ccc(O)cc3c2=O)SC(=S)N1c1ccccc1` it is -10.5% (inactive); for `O=C(Cn1cc(SCc2ccccc2)c2ccccc21)N1CCCCC1` it is 17.4% (inactive).

With `CC(=O)N1c2ccccc2N(Cc2ccc([N+](=O)[O-])cc2)C(=O)C1(C)C`, the “activity, negative = inhibition” value was 18.7% (inactive). Still for that read-out and setting: to `Cc1ccccc1NC(=O)Cn1c(=O)n(CCc2ccccc2)c(=O)c2ccccc21` belongs 23.8% (inactive); to `COc1ccc(OC)c2sc(N3CCN(C(=O)C4COc5ccccc5O4)CC3)nc12` (configuration not stated), 11.7% (inactive); to `Cc1c(NC(=O)Nc2ccc(F)c(Cl)c2)c(=O)n(-c2ccccc2)n1C`, 6.61% (inactive).

As for `CC(C)c1ccc(NC(=O)Cn2nnc(C(=O)NCCc3ccccc3)c2N)cc1`, the Potency is 79.4 µM (active). On to `OCCN1CCOCCOCCN(CCO)CCN(CCO)CC1`, for which the “activity, negative = inhibition” value is 10.2% (inactive).

Regarding `COc1ccccc1-n1c(-c2cc(-c3ccco3)[nH]n2)n[nH]c1=S`, the Potency was 8.91 µM (active). As for `CN(Cc1ccco1)S(=O)(=O)c1nnc(NC(=O)c2ccccc2)s1`, the Potency result is “inactive and 44.7 µM (active)”. `COc1ccc(-c2nc3sc(CCNS(=O)(=O)c4ccc(F)c(C)c4)c(C)n3n2)cc1`: the “activity, negative = inhibition” value was 12.4% (inactive). Still for that read-out and setting: to `COc1cc(CCC(=O)OCC(=O)Nc2cccc(S(N)(=O)=O)c2)cc(OC)c1OC` belongs 13.9% (inactive). `COc1ccc(C2(Nc3cccc(F)c3)C(=O)c3ccccc3C2=O)cc1`: the “activity, negative = inhibition” value was 21.1% (inactive). For `Cc1nnc(SCC(=O)Nc2ccc(S(=O)(=O)Nc3ccc(Cl)nn3)cc2)s1`, the Potency is 28.2 µM (active). Take `O=C(Nc1cc(Cl)cc(Cl)c1)c1ccc2c(c1)N(Cc1cccc(Cl)c1)C(=O)c1ccccc1S2=O` (configuration not stated): the “activity, negative = inhibition” value is -3.86% (inactive). Still for that read-out and setting: the figure for `CCn1cc(C(=O)N2CCN(c3cc(C)ccc3C)CC2)c(=O)c2cc(S(=O)(=O)N(C)C3CCCCC3)ccc21` is 7.13% (inactive). For the compound `CCc1nnc(NC(=O)c2ccc(S(=O)(=O)NC3CCCCC3)cc2)s1`, the “activity, negative = inhibition” value is 4.68% (inactive). Still for that read-out and setting: the figure for `Cc1cc(=O)oc2c(C)c(OCC(=O)NCCN3CCOCC3)ccc12` is 20.5% (inactive). Still for that read-out and setting: to `COc1cccc(C(=O)NC2=NC(c3ccc(N(C)C)cc3)CC(=O)N2)c1` (configuration not stated) belongs 11.2% (inactive); to `COc1ccc(C(=O)Nc2cccc(C(=O)OCc3cc(=O)n4c5c(sc4n3)CCCC5)c2)cc1`, 3.6% (inactive). `COc1cc2nc(SCC(=O)Nc3ccccc3F)n3nc(-c4ccccc4)nc3c2cc1OC`: the “activity, negative = inhibition” value is -24.9% (inactive). Take `CN=C1SC(C(=O)O)CC(=O)N1C` (configuration not stated): the Potency was 89.1 µM (active).

As for `Cc1ccc(/C=C(\C#N)C(=O)Nc2cc(C)ccc2C)cc1`, the “activity, negative = inhibition” value was -3.12% (inactive). On the same count and under the same terms, the figure for `O=C(O)c1ccc2c(=O)n3c(nc2c1)/C(=C/c1ccc(Cl)c([N+](=O)[O-])c1)CC3` is 123% (inactive); for `Brc1nc2ncnc(NCc3ccco3)c2[nH]1` it is -12.7% (inactive).

As for `CCCCOc1ccc(C(=O)NO)cc1`, the “activity, negative = inhibition” value was 20.2% (inactive).
